Test results published in PubChem BioAssay (Tox21).
Values without a mark were called inactive. Inconclusive results are not listed. Entries that show only a call come without a potency. Activity calls are given as the source filed them. Unless noted, calls follow the shape of the full dose curve.

Tests used:
[1] = Nuclear factor erythroid 2-related factor 2/antioxidant responsive element (Nrf2/ARE) small molecule agonists: qHTS cell viability counter screen in human keratinocytes (AID 1919968; active = well fitted curve in the direction sought with a large enough effect in the repeat runs; an effect the other way counts as inactive or inconclusive; also: nearly all actives have a fitted effect of over 55% in size; also: potency is read from the fitted curve at half-maximal effect)
In short: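 Measured as CellTiter-Fluor fluorescence, this readout tracks cytotoxicity in the same wells as the ARE-luciferase screen. HaCaT reporter cells (1,500/well) received compounds after a 5 h pre-incubation and were exposed for 23 h.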

[2] = Nuclear factor erythroid 2-related factor 2/antioxidant responsive element (Nrf2/ARE) small molecule agonists: luciferase reporter gene qHTS assay in human keratinocytes (AID 1919969); also: nearly all actives have a fitted effect of over 35% in size; also: potency is read from the fitted curve at half-maximal effect
[3] = target: Gonadotropin-releasing hormone receptor (Homo sapiens) (UniProt P30968); experiment: Human gonadotropin-releasing hormone receptor (GnRHR) small molecule agonists, calcium flux assay in GnRHR-HEK293 cells (AID 1920063); also: nearly all actives have a fitted effect of over 35% in size
Chain of Gonadotropin-releasing hormone receptor (Homo sapiens) (P30968 whole entry, looked up): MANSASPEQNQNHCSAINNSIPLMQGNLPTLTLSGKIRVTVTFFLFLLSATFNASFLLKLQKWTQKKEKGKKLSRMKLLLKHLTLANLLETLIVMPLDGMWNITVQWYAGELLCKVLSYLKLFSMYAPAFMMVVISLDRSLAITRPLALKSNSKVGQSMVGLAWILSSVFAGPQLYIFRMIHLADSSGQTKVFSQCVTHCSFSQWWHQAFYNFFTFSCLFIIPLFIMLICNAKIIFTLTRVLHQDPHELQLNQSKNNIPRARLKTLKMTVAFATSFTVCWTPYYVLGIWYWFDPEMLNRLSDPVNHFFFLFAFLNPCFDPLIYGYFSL
In short: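 Fluorescence kinetics (480 nm excitation, 540 nm emission; 3 min, 1 s steps) report calcium mobilisation in human GnRHR-HEK293 cells in agonist mode. Dye incubation: 1 h, 37 C.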

[4] = target: KiSS-1 receptor (Homo sapiens) (UniProt Q969F8); experiment: Human kisspeptin (KISS1R) small molecule agonists, calcium flux assay in KISS1R-HEK293 cells (AID 1920064; active = well fitted curve in the direction sought with a large enough effect in the repeat runs; an effect the other way counts as inactive or inconclusive)
Chain of KiSS-1 receptor (Homo sapiens) (Q969F8 whole entry, looked up): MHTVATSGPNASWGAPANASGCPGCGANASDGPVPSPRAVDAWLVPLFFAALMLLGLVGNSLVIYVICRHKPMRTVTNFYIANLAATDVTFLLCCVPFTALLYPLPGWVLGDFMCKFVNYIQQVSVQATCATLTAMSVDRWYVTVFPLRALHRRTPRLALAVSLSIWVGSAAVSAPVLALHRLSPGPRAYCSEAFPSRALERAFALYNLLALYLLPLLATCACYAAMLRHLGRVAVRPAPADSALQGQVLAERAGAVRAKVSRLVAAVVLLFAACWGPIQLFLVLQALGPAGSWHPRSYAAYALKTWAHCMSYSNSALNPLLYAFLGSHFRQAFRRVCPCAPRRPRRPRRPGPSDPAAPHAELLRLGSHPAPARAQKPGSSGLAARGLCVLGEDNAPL
In short: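 Measures KISS1R agonism through calcium-sensitive dye fluorescence in stably transfected HEK293 cells, read for 3 min after pin-tool compound delivery; 15-point titrations in triplicate.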

[5] = G protein-coupled receptor (GPCR) small molecule agonists, calcium flux assay: HEK293 wild type cell line counter screen (AID 1920065)
In short: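 Readout: fluorescence at 480 nm excitation/540 nm emission, sampled at 1 s intervals for 3 min. Cells had been cultured 18 h, then dye-loaded 1 h at 37 C before compound or ATP addition.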

[6] = p53 small molecule agonists, cell-based qHTS assay with human liver microsomes: qHTS cell viability counter screen (AID 1963579); also: nearly all actives have a fitted effect of over 45% in size; also: potency is read from the fitted curve at half-maximal effect
In short: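 Viability of p53RE-bla cells is measured as CellTiter-Glo luminescence following a 16 h, 37 C incubation with compound, liver microsomes from human donors and NADPH.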

[7] = p53 small molecule agonists, cell-based qHTS assay with rat liver microsomes: qHTS cell viability counter screen (AID 1963580); also: nearly all actives have a fitted effect of over 45% in size
In short: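 Viability is assessed in parallel with the p53 reporter read: HCT-116 p53RE-bla cells receive compounds plus rat microsomes and NADPH (0.5 mg/mL final apiece), incubate 16 h at 37 C, and then CellTiter-Glo luminescence is recorded.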

[8] = p53 small molecule agonists, cell-based qHTS assay: qHTS cell viability counter screen (AID 1963581); also: nearly all actives have a fitted effect of over 45% in size
In short: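 In the same plates used for the p53 bla reporter, HCT-116 cells given compounds for 16 h at 37 C received CellTiter-Glo; luminescence was recorded 30 min later at room temperature.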

[9] = p53 small molecule agonists, cell-based qHTS assay (AID 1963582; active = well fitted activation curve with a large enough effect in the signal ratio in the repeat runs, not every such curve was filed as active; the % refers to the signal ratio)
In short: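 Compounds are pin-transferred in DMSO onto p53RE-bla cells and incubated 16 h at 37 C. The B/G FRET beta-lactamase substrate is then applied for 2 h at RT and fluorescence recorded.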

[10] = target: Muscarinic acetylcholine receptor M1 (Homo sapiens) (UniProt P11229); experiment: Cholinergic receptor muscarinic 1 (CHRM1) small molecule antagonists, cell-based qHTS assay (AID 1963588); also: nearly all actives have a fitted effect of over 40% in size
Chain of Muscarinic acetylcholine receptor M1 (Homo sapiens) (P11229 whole entry, looked up): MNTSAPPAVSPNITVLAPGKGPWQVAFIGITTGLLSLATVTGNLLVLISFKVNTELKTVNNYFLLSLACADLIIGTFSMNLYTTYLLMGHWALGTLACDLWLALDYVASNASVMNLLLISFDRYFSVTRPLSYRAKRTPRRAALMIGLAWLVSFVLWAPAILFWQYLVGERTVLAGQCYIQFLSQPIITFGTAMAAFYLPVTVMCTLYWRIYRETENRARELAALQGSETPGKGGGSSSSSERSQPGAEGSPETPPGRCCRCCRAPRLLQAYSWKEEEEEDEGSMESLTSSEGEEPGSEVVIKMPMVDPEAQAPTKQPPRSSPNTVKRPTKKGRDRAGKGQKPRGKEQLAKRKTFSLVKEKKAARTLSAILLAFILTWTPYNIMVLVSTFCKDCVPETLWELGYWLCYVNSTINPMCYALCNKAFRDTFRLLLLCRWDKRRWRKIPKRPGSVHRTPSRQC
In short: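 CHRM1-CHO calcium-flux assay, antagonist mode. Cells were seeded 18 h, dye-loaded 1 h at 37 C and given compound for 5 min at RT, then acetylcholine was added at 50nM. FDSS fluorescence was read 3 min; 15 concentrations, three runs.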

[11] = target: Muscarinic acetylcholine receptor M1 (Homo sapiens) (UniProt P11229); experiment: Cholinergic receptor muscarinic 1 (CHRM1) small molecule agonists, cell-based qHTS assay (AID 1963589); also: nearly all actives have a fitted effect of over 35% in size; also: potency is read from the fitted curve at half-maximal effect
In short: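 Each compound was tested at 15 concentrations across three independent runs on dye-loaded CHO cells stably expressing human CHRM1, reading intracellular calcium fluorescence kinetically at 1 sec intervals.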

[12] = cAMP Responsive Elements (CRE) small molecule agonists, cell-based qHTS assay (AID 1963590)
In short: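 Cell line: CRE-bla HEK 293T; medium DMEM/10% dialyzed FBS/0.1 mM NEAA/1 mM pyruvate/25 mM HEPES; 3 h compound exposure; beta-lactamase FRET readout after 2 h substrate loading at RT.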

[13] = target: Beta-2 adrenergic receptor (Homo sapiens) (UniProt P07550); experiment: Adrenergic beta2 receptor (ADRB2) small molecule agonists, cell-based qHTS assay (AID 1963593);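 also: CHO cells stably overexpressing human ADRB2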
Chain of Beta-2 adrenergic receptor (Homo sapiens) (P07550 whole entry, looked up): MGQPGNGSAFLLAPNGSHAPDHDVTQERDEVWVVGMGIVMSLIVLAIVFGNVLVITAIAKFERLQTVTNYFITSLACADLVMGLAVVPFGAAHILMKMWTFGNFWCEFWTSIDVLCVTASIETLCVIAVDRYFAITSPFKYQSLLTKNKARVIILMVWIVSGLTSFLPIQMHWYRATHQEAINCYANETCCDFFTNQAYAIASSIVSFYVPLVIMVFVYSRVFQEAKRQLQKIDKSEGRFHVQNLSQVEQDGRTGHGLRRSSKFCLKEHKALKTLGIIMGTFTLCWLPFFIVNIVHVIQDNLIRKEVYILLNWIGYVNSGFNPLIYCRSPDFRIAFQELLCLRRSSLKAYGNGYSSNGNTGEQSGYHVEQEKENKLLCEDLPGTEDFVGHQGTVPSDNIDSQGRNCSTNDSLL
In short: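 CHO cells stably over-expressing ADRB2 were plated overnight at 37C, then dosed with compounds plus a stimulation mix containing 100uM IBMX and 25uM Ro-20-1724 for 0.5hr at room temperature. cAMP was measured by HTRF competition, 1hr.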

[14] = target: D(2) dopamine receptor (Homo sapiens) (UniProt P14416); experiment: Dopamine D2 receptor (DRD2) small molecule agonists, cell-based qHTS assay (AID 1963594); also: nearly all actives have a fitted effect of over 35% in size
Chain of D(2) dopamine receptor (Homo sapiens) (P14416 whole entry, looked up): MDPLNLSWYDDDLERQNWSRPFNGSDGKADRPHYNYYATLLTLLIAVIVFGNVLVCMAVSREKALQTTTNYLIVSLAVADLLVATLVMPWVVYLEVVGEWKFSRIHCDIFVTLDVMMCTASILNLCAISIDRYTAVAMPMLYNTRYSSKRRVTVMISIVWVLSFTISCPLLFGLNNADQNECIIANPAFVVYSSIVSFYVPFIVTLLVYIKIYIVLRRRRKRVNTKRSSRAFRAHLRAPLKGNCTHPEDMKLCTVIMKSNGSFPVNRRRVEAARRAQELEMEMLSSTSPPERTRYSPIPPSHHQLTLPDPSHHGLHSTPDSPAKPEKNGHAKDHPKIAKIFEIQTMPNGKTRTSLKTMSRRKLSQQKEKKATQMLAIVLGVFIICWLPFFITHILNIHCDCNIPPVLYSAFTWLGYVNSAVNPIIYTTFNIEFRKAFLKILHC
In short: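 HEK293 cells stably expressing human DRD2, pre-treated with PDE inhibitor Ro20-1724 (0.1 mM final) and compound 10 min at room temperature, then stimulated with NKH477 (200nM […]) for 30 min. cAMP read by HTRF (665/620 nm).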

[15] = target: D(2) dopamine receptor (Homo sapiens) (UniProt P14416); experiment: Dopamine D2 receptor (DRD2) small molecule antagonists, cell-based qHTS assay (AID 1963595; active = well fitted inhibition curve with a large enough effect in the signal ratio in the repeat runs, with a control signal flat; the % refers to the signal ratio)
In short: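 Antagonist mode in DRD2-HEK293 cells: after compound addition with 0.1 mM Ro20-1724, cells received quinpirole (12 nM) and NKH477 (200 nM) for 30 min at room temperature; HTRF cAMP read after 1 h detection.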

[16] = target: 5-hydroxytryptamine receptor 2A (Homo sapiens) (UniProt P28223); experiment: 5-hydroxytryptamine receptor 2A (HTR2A) small molecule antagonists, cell-based qHTS assay (AID 1963586); also: nearly all actives have a fitted effect of over 45% in size
Chain of 5-hydroxytryptamine receptor 2A (Homo sapiens) (P28223 whole entry, looked up): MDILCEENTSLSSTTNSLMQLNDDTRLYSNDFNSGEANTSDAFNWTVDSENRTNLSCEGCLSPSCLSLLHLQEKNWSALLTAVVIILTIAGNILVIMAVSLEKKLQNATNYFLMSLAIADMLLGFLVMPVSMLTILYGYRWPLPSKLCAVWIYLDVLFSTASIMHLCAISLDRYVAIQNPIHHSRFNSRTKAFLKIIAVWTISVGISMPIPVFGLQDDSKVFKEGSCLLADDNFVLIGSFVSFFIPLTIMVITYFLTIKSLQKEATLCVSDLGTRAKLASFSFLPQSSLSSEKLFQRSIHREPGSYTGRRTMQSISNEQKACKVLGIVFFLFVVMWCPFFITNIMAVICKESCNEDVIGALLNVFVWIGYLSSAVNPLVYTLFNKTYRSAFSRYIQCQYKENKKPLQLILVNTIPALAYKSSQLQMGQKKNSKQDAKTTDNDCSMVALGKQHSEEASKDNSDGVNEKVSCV
In short: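 Antagonist-mode intracellular calcium assay: DOI (4 nM) added after 5 min compound pre-incubation at room temperature to dye-loaded HTR2A-CHO cells. Fluorescence followed for 3 min, sampled every second.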

[17] = target: 5-hydroxytryptamine receptor 2A (Homo sapiens) (UniProt P28223); experiment: 5-hydroxytryptamine receptor 2A (HTR2A) small molecule agonists, cell-based qHTS assay (AID 1963587); also: nearly all actives have a fitted effect of over 30% in size
In short: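 CHO cells stably expressing human HTR2A, plated 18 h, loaded with calcium dye 1 h at 37 C. Agonist mode: compounds added and intracellular calcium fluorescence recorded kinetically for 2 min at 1 sec intervals.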

[18] = cAMP Responsive Elements (CRE) small molecule antagonists, cell-based qHTS assay (AID 1963591; active = well fitted inhibition curve with a large enough effect in the signal ratio in the repeat runs, not every such curve was filed as active; the % refers to the signal ratio)
In short: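 Inhibition of NKH477-driven (0.25 uM final) CRE-beta-lactamase signal in HEK293T cells, 3 h compound exposure at 37 °C, detected by FRET substrate fluorescence.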

[19] = target: Beta-2 adrenergic receptor (Homo sapiens) (UniProt P07550); experiment: Adrenergic beta2 receptor (ADRB2) small molecule antagonists, cell-based qHTS assay (AID 1963592); also: series mostly up to about 92 µM; nearly all actives have a fitted effect of over 50% in size
In short: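 Cells (CHO, stable ADRB2 overexpression) incubated 18-20hr at 37C; compounds added from DMSO; agonist mix (1nM isoproterenol, 100uM IBMX, 25uM Ro-20-1724) added; 0.5hr RT; d2-cAMP and anti-cAMP-cryptate added; 1hr RT; 665/615 nm read.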

[20] = p53 small molecule agonists, cell-based qHTS assay with rat liver microsomes (AID 1963578)
In short: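 Quantitative HTS of the Tox21 10K library: p53RE-bla cells, rat liver microsomes plus NADPH at 0.5 mg/mL final each, 16 h at 37 C, beta-lactamase fluorescence detection.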

| Compound | Potency [1] | Potency [2] | Potency [3] | Potency [4] | Potency [5] | Potency [6] | Potency [7] | Potency [8] | Potency [9] | Potency [10] | Potency [11] | Potency [12] | Potency [13] | Potency [14] | Potency [15] | Potency [16] | Potency [17] | Potency [18] | Potency [19] | Potency [20] |
| --- | --- | --- | --- | --- | --- | --- | --- | --- | --- | --- | --- | --- | --- | --- | --- | --- | --- | --- | --- | --- |
| O=C(O)CCCl | inactive | inactive | inactive | inactive | inactive | inactive | inactive | inactive | inactive | inactive | inactive | inactive | inactive | inactive | inactive |  |  |  |  |  |
| COC(=O)Nc1nc2ccc(C(=O)C3CC3)cc2[nH]1 | inactive | 8.41 µM (active) | inactive | inactive | inactive |  |  |  |  |  | inactive | inactive |  | inactive | inactive | inactive | inactive | inactive | inactive |  |
| O=S(=O)(O)c1cc(I)c(O)c2ncccc12 | inactive | inactive | inactive | inactive | inactive | inactive | inactive | inactive | inactive | inactive | inactive | inactive | inactive |  | inactive | inactive | inactive | inactive | inactive |  |
| Cc1c(NC(=O)c2cccnc2)c(=O)n(-c2ccccc2)n1C | inactive | inactive | inactive | inactive | inactive | inactive | inactive | inactive | inactive | inactive | inactive | inactive | inactive |  | inactive | inactive | inactive | inactive | inactive | inactive |
| CC1=Nc2ccccc2C1(C)C | inactive | 43.3 µM (active) | inactive | inactive | inactive | inactive | inactive |  |  | inactive | inactive |  | inactive | inactive | inactive | inactive | inactive | inactive | inactive |  |
| CC(=O)c1ccc[nH]1 | inactive | inactive | inactive | inactive | inactive | inactive | inactive | inactive | inactive | inactive | inactive | inactive | inactive |  | inactive | inactive | inactive | inactive | inactive | inactive |
| COc1nccnc1CC(C)C | inactive | inactive | inactive | inactive | inactive | inactive | inactive | inactive | inactive | inactive | inactive | inactive |  | inactive | inactive | inactive | inactive | inactive | inactive |  |
| CC[C@]1(O)C[C@H]2CN(CCc3c([nH]c4ccccc34)[C@@](C(=O)OC)(c3cc4c(cc3OC)N(C=O)[C@H]3[C@@](O)(C(=O)OC)[C@H](OC(C)=O)[C@]5(CC)C=CCN6CC[C@]43[C@@H]65)C2)C1 | inactive | 0.596 µM (active) | inactive | inactive | inactive |  |  |  |  |  |  |  | inactive |  | inactive |  |  |  | inactive | inactive |
| O=C(O)Cc1cc(I)c(Oc2cc(I)c(O)c(I)c2)c(I)c1 | inactive | 30 µM (active) | inactive | inactive | inactive | 17.9 µM (active) | inactive |  |  | inactive | inactive |  |  | inactive | inactive |  |  |  | inactive |  |
| CCCCN(CCN(CCCC)C(=O)N1CCOCC1)C(=O)N1CCOCC1 | 29.8 µM (active) | 21.1 µM (active) | inactive | inactive | inactive |  |  | inactive | inactive | inactive | inactive |  | inactive | inactive | inactive |  | inactive |  | inactive | inactive |
| CS(=O)(=O)CCNCc1ccc(-c2ccc3ncnc(Nc4ccc(OCc5cccc(F)c5)c(Cl)c4)c3c2)o1 | 29.8 µM (active) | inactive | inactive | inactive | inactive | inactive |  | inactive |  | inactive | 0.012 µM (active) |  |  | inactive | inactive | inactive | inactive |  |  |  |
| CC(C)N1C(=O)c2ccccc2C1=O | inactive | inactive | inactive | inactive | inactive | inactive | inactive | inactive | inactive | inactive | inactive | inactive | inactive | inactive | inactive |  | inactive |  | inactive | inactive |
| CCn1nc(C)c2c1C(=O)NCC(c1ccc(O)cc1)=N2 | inactive | inactive | inactive | inactive | inactive | inactive | inactive | inactive | inactive | inactive | inactive | inactive | inactive | inactive |  | inactive | inactive |  | inactive | inactive |
| CC/C=C\CCOC(C)OCC (centres undefined) | inactive | inactive | inactive | inactive | inactive | inactive | inactive | inactive | inactive | inactive | inactive | inactive |  | inactive | inactive | inactive | inactive |  | inactive | inactive |
| Cc1onc(-c2c(Cl)cccc2Cl)c1C(=O)Cl | inactive | inactive | inactive | inactive | inactive | inactive | inactive | inactive | inactive | inactive | inactive |  | inactive | inactive | inactive |  | inactive | inactive | inactive | inactive |
